“And” between values parts separate entries of the source, which are not always exact repeats. Identical values can stand only once. Inconclusive results are not listed. A call without a number means that no potency is given here. Some compounds were tested as several samples or in several runs, with calls that do not always agree. The source made the active and inactive calls. Unless noted, calls come from the whole dose curve; as a rule, active = well fitted curve in the direction sought with a large enough effect in the repeat runs; inconclusive = weak or mixed curves; inactive = no such curve, though single readings can be large; an effect the other way counts as inactive or inconclusive.
Key:
[1] = qHTS assay to identify small molecule agonists of the RXR signaling pathway - cell viability counter screen (AID 1159529); note: nearly all actives have a fitted effect of over 50% in size; note: potency is the fitted concentration of half-maximal effect
Procedure, shortened: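 Luminescence from CellTiter-Glo (30 min, RT) measured viability in the same wells as the beta-lactamase reporter readout. Cells: GeneBLAzer RXR-alpha HEK 293T, 2% charcoal-stripped FBS. Compound exposure 16 hr, 37 C.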

[2] = qHTS assay to identify small molecule antagonists of the retinoid acid receptor (RAR) signaling pathway - cell viability counter screen (AID 1159551); note: nearly all actives have a fitted effect of over 35% in size; note: potency is the fitted concentration of half-maximal effect
Procedure, shortened: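 ATP-based viability, C3RL4 cells, 6 h at 37 C with 1 uM final retinol co-added after compound; luminescence read 30 min post CellTiter-Glo, RT.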

[3] = qHTS assay to identify small molecule antagonists of the retinoic acid receptor (RAR) signaling pathway (AID 1159552; note: nearly all actives have a fitted effect of over 50% in size)
Procedure, shortened: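 Luminescence from a RARE luciferase reporter in C3RL4 cells served as read-out. Cells received compounds together with 1 uM final retinol and incubated 6 hr at 37 C before detection reagent was added for 30 min at room temperature.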

[4] = qHTS assay to identify small molecule agonists of the retinoic acid receptor (RAR) signaling pathway (AID 1159553); note: potency is the fitted concentration of half-maximal effect
Procedure, shortened: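 Quantitative high-throughput format: the Tox21 10K library was tested on C3RL4 RARE-luciferase cells for 6 hr at 37 C and 5% CO2, with luminescence measured after a 30 min room-temperature reagent step.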

[5] = target: Luciferin 4-monooxygenase (Photinus pyralis) (UniProt P08659); assay: qHTS assay to identify small molecule inhibitors of firefly luciferase (AID 1224835); note: nearly all actives have a fitted effect of over 25% in size; note: potency is the fitted concentration of half-maximal effect
Sequence of Luciferin 4-monooxygenase (Photinus pyralis) (P08659 whole entry, looked up): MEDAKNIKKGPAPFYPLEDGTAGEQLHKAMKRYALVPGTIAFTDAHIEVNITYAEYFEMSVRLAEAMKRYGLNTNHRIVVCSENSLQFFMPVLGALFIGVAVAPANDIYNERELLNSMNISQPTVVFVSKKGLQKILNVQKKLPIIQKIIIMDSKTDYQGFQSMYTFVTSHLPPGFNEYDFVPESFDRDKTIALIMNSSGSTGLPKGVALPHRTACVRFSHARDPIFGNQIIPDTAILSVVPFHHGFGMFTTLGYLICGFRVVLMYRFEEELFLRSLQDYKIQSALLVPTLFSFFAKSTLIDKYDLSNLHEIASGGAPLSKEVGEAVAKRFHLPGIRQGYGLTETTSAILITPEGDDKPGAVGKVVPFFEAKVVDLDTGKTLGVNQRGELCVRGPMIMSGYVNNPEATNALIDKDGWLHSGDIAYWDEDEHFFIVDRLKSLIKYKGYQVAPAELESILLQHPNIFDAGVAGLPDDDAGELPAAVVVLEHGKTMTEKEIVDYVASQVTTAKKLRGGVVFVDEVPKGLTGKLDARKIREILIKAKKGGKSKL
Procedure, shortened: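 Biochemical qHTS: compounds run as interplate titrations against purified firefly enzyme, with D-luciferin and ATP each at its KM concentration. Light output recorded by CCD imaging.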

[6] = qHTS assay to identify small molecule agonists of the constitutive androstane receptor (CAR) signaling pathway - cell viability counter screen (AID 1224836); note: nearly all actives have a fitted effect of over 45% in size; note: potency is the fitted concentration of half-maximal effect
Procedure, shortened: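 Viability read-out: CellTiter-Fluor fluorescence after 23 h compound exposure at 37 C/5% CO2 in double-stable HepG2-CYP2B6-hCAR cells, with PK11195 present at 0.75 uM final; compounds tested in 15-point titration.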

[7] = qHTS assay to identify small molecule antagonists of the constitutive androstane receptor (CAR) signaling pathway - cell viability counter screen (AID 1224837); note: nearly all actives have a fitted effect of over 45% in size; note: potency is the fitted concentration of half-maximal effect
Procedure, shortened: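 Cells are seeded, rested 4 hr at 37 C/5% CO2, dosed with compound (15-point series) and 50 nM CITCO, incubated a further 23 hr, and then CellTiter-Fluor reagent is added before fluorescence is read. The line is HepG2 with stable hCAR and CYP2B6-2.2kb.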

[8] = target: Nuclear receptor subfamily 1 group I member 3 (Homo sapiens) (UniProt Q14994); assay: qHTS assay to identify small molecule antagonists of the constitutive androstane receptor (CAR) signaling pathway (AID 1224838);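 note: HepG2 cells stably expressing hCAR with CYP2B6 luciferase reporter stimulated by CITCO; nearly all actives have a fitted effect of over 40% in size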; note: potency is the fitted concentration of half-maximal effect
Sequence of Nuclear receptor subfamily 1 group I member 3 (Homo sapiens) (Q14994 whole entry, looked up): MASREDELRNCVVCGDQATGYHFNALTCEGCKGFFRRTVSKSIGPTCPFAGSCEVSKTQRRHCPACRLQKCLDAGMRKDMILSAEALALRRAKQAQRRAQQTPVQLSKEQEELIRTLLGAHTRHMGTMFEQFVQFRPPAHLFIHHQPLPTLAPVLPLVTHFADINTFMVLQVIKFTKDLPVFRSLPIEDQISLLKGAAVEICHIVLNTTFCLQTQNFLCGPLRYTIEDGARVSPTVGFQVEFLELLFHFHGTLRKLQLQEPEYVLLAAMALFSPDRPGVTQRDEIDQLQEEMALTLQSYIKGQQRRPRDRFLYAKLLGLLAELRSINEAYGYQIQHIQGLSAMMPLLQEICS
Procedure, shortened: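 Luminescence from a CYP2B6-2.2kb promoter reporter in hCAR-expressing HepG2 cells reflects CAR signaling. Cells received compounds at 15 concentrations and 50 nM CITCO (final), then incubated 24 h at 37 C/5% CO2.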

[9] = target: Retinoic acid receptor RXR-alpha (Homo sapiens) (UniProt P19793); assay: qHTS assay to identify small molecule agonists of the RXR signaling pathway (AID 1159527; calls by dose curve; note: nearly all actives have a fitted effect of over 35% in size)
Sequence of Retinoic acid receptor RXR-alpha (Homo sapiens) (P19793 whole entry, looked up): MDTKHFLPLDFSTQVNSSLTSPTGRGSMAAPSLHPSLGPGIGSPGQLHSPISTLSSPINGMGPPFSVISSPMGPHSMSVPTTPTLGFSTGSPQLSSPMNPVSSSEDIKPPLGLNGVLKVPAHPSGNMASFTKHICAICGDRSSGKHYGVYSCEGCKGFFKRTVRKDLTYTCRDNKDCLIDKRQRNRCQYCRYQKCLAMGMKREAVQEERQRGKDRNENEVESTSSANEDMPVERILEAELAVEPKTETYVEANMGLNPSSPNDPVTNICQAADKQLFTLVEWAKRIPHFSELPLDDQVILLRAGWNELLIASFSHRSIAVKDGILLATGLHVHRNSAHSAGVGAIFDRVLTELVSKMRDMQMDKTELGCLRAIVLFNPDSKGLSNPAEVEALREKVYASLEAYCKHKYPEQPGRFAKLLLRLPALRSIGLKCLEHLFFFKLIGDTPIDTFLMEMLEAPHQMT
Procedure, shortened: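 Agonist mode; 9-cis retinoic acid positive control. HEK 293T UAS-bla reporter cells, 2% charcoal-stripped FBS, 16 hr compound exposure at 37 C/5% CO2. LiveBLAzer B/G FRET substrate 2 hr RT; ex 405, em 460/530 nm.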

[10] = qHTS assay to identify small molecule antagonists of the estrogen related receptor (ERR) signaling pathway from Tox21 library - cell viability counter screen (AID 1224834); note: nearly all actives have a fitted effect of over 30% in size; note: potency is the fitted concentration of half-maximal effect
Procedure, shortened: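 Compounds in DMSO were pinned onto ERR cells that had been incubated for 6 h, and the plates were held at 37 C for 17.5 h. CellTiter-Fluor reagent was then added and fluorescence was measured after 30 min.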

[11] = target: Nuclear receptor subfamily 1 group I member 3 (Homo sapiens) (UniProt Q14994); assay: qHTS assay to identify small molecule agonists of the constitutive androstane receptor (CAR) signaling pathway (AID 1224839); note: nearly all actives have a fitted effect of over 15% in size; note: potency is the fitted concentration of half-maximal effect
Procedure, shortened: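 Luminescence read-out (ONE-Glo, 30 min, room temperature) from double-stable HepG2-CYP2B6-hCAR cells exposed 24 h to 15-point compound series in presence of 0.75 uM PK11195 final.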

[12] = qHTS assay to identify small molecule antagonists of the estrogen related receptor signaling pathway with the pleiotropic PPARgamma coactivator (PGC) from Tox21 10K library (AID 1224841; call rule not given here; note: actives are mostly falling curves and most rising ones were filed inactive; nearly all actives have a fitted effect of over 50% in size; note: potency is the fitted concentration of half-maximal effect)
Procedure, shortened: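 Cells stably carrying the PGC/ERR reporter, seeded at 2,000 per well, received pin-transferred compounds 6 h post-plating. Exposure lasted 18 h at 37 C. Signal: One-Glo luminescence.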

[13] = qHTS assay to identify small molecule antagonists of the estrogen related receptor signaling pathway with the pleiotropic PPARgamma coactivator (PGC) from Tox21 10K library - cell viability counter screen (AID 1224840; active = well fitted cell-killing curve with a large enough effect in the repeat runs, not every such curve was filed as active; note: nearly all actives have a fitted effect of over 40% in size; note: potency is the fitted concentration of half-maximal effect)
Procedure, shortened: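 Cell viability is measured by CellTiter-Fluor fluorescence in PGC/ERR cells that receive compounds after a 6-hour attachment period and are then incubated 17.5 hours at 37 C.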

[14] = qHTS assay to identify small molecule agonists of the estrogen related receptor signaling pathway with the pleiotropic PPARgamma coactivator (PGC) from Tox21 10K library (AID 1224842); note: nearly all actives have a fitted effect of over 15% in size
Procedure, shortened: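 PGC/ERR reporter cell line, 2,000 cells per well, incubated 6 h at 37 C before 23 nL compound in DMSO was added. After 18 h at 37 C, One-Glo luminescence read following 30 min at room temperature.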

| SMILES | Potency [1] | Potency [2] | Potency [3] | Potency [4] | Potency [5] | Potency [6] | Potency [7] | Potency [8] | Potency [9] | Potency [10] | Potency [11] | Potency [12] | Potency [13] | Potency [14] |
| --- | --- | --- | --- | --- | --- | --- | --- | --- | --- | --- | --- | --- | --- | --- |
| C=C1CC[C@H](O)CC1=C/C=C1\CCC[C@]2(C)[C@@H]([C@H](C)/C=C/[C@H](C)C(C)C)CC[C@@H]12 | 24.5 µM (active) | inactive | inactive | 61.1 µM (active) | inactive | inactive | inactive | inactive |  |  |  |  |  |  |
| O=S(=O)(O)CCS | inactive | inactive |  |  | inactive | inactive | inactive | inactive | inactive | inactive | inactive | inactive |  |  |
| O=C1N=C(O)CN1/N=C/c1ccc(-c2ccc([N+](=O)[O-])cc2)o1 | inactive | inactive |  |  |  |  | inactive | inactive |  | 43.3 µM (active) and 26.6 µM (active) | inactive |  | 48.6 µM (active) and inactive |  |
| CS(=O)(=O)c1ccc([C@@H](O)[C@@H](CO)NC(=O)C(Cl)Cl)cc1 | inactive | inactive |  |  | inactive | inactive | inactive |  | inactive | inactive | inactive |  | inactive |  |
| CCCCCCOC(C)=O | inactive | inactive |  |  | inactive | inactive | inactive |  | inactive | inactive | inactive | inactive | inactive | inactive |
| Cc1cc(Cc2ccc(N)c(C)c2)ccc1N | inactive | inactive | inactive | inactive | inactive |  | inactive | inactive |  | inactive | 48.6 µM (active) |  |  |  |
| O=S(=O)(Oc1ccc(Cl)cc1Cl)c1ccccc1 | inactive | inactive | inactive | 68.6 µM (active) | 79.6 µM (active) |  | inactive | inactive |  | inactive | 15.6 µM (active) and 48.6 µM (active) | inactive | inactive |  |
| CCCCCCCCCCCCN | 21.9 µM (active) and inactive | inactive and 68.6 µM (active) |  |  | inactive |  |  | inactive | inactive | inactive and 7.7 µM (active) | inactive |  |  |  |
| NCCNCCNCCNCCN | inactive | inactive |  |  | inactive | inactive | inactive |  | inactive | inactive | inactive | inactive |  |  |
| c1ccc2ccccc2c1 | inactive | inactive | inactive | inactive | inactive |  | inactive |  |  | inactive |  | inactive | inactive |  |
| CC1=C(/C=C/C(C)=C/C=C/C(C)=C/CO)C(C)(C)CCC1 | inactive | inactive | inactive | 13.9 µM (active) and 32.3 µM (active) | inactive |  | inactive |  |  | inactive |  | inactive | inactive |  |
| CC(C)n1c(/C=C/[C@@H](O)C[C@@H](O)CC(=O)O)c(-c2ccc(F)cc2)c2ccccc21 |  | inactive |  |  |  | inactive | inactive |  | inactive | inactive |  |  | inactive |  |
| O=C(O)c1ccc([N+](=O)[O-])cc1 | inactive | inactive |  |  | inactive | inactive | inactive | inactive | inactive | inactive | inactive |  | inactive |  |
| C/C=C(C)/C=C/C=C(C)C | inactive | inactive |  |  | inactive |  | inactive | inactive | inactive | inactive | inactive |  | inactive |  |
| CCCCCCCCC | inactive | inactive |  |  | inactive |  | inactive | inactive | inactive | inactive | inactive |  | inactive |  |
| CC1COc2ccccc2N1C(=O)C(Cl)Cl (stereo not given) | inactive | inactive |  |  | inactive | 27.3 µM (active) |  |  |  |  | 48.5 µM (active) |  | inactive |  |
| OCC1CCCO1 (stereo not given) | inactive | inactive | inactive | inactive | inactive | inactive | inactive | inactive |  | inactive | inactive |  | inactive |  |
| CCCCCCCCCC(=O)O | inactive | inactive | inactive | inactive |  | inactive | inactive |  |  | inactive |  | inactive | inactive |  |
| CCCCC(CC)COC(=O)CCCCCCCC(=O)OCC(CC)CCCC (stereo not given) | inactive | inactive |  |  | inactive |  |  | 24.3 µM (active) and inactive | inactive | 17.2 µM (active) and inactive | inactive | 24.3 µM (active) and inactive | 8.63 µM (active) and inactive |  |
| S=c1nc[nH]c2nc[nH]c12 | 3.01 µM (active) |  | inactive | inactive | inactive | inactive |  |  |  |  | inactive |  |  |  |
| COC(=O)c1ccccc1O | 43.8 µM (active) and inactive | inactive | inactive | inactive | 63.5 µM (active) and inactive |  | inactive |  |  | inactive |  | inactive |  |  |
| CC[Si](OC(C)=O)(OC(C)=O)OC(C)=O | inactive | inactive |  |  | inactive |  | inactive |  | inactive | inactive | inactive |  | inactive |  |
| O=C1CCCCC1 | inactive | inactive |  |  | inactive |  | inactive |  | inactive | inactive | inactive | inactive | inactive |  |
| Clc1ccc(Cl)c(Cl)c1Cl | inactive | inactive |  |  | inactive |  | inactive | inactive |  | inactive | inactive |  |  |  |
| Cc1ccc(C(=O)O)o1 | inactive | inactive |  |  | inactive |  | inactive |  |  | inactive | inactive |  | inactive |  |
| CN(CCOc1ccc(CC2SC(=O)NC2=O)cc1)c1ccccn1 (stereo not given) | inactive | inactive |  |  | 70.6 µM (active) and inactive | inactive | inactive | inactive |  | inactive | inactive |  | inactive |  |
| O=C(c1ccc(O)cc1)c1ccc(O)cc1O |  |  | inactive | inactive | 71.8 µM (active) and 39.9 µM (active) |  | inactive | inactive |  | inactive | 27.6 µM (active) and 54.5 µM (active) |  | inactive |  |
| Oc1ccc2ccccc2c1N=Nc1ccccc1 |  | inactive | inactive | 12.2 µM (active) | 12.6 µM (active) and 22.4 µM (active) |  | 30.6 µM (active) |  | inactive | 27.3 µM (active) | 30.6 µM (active) and 21.7 µM (active) |  |  |  |
| Cc1cc(NS(=O)(=O)c2ccc(N)cc2)no1 | inactive | inactive |  | inactive |  | inactive | inactive | inactive |  | inactive | inactive |  | inactive |  |
| COCC(C)O (stereo not given) | inactive | inactive |  |  | inactive |  | inactive |  | inactive | inactive |  | inactive | inactive |  |

Reference: PubChem BioAssay (Tox21)
